Only some compounds are listed: those with a hit (about 12% of all), similar ones and a draw of the others.
SARS PLpro yeast: inhibitors of SARS-CoV papain-like protease in yeast. S. cerevisiae expressing SARS-CoV PLpro, growth rescue. Potency, µM (top dose mostly 32.9 µM), without a hit: at the highest dose activity, positive = growth rescue, usual class: activators. actives 0.19% (n = 330,000). AID 485353; calls by dose curve; further: 0% is about no effect; nearly all actives have a fitted effect of over 55% in size
AMA1-RON2 inh: inhibitors of Plasmodium falciparum AMA1-RON2 interaction | AlphaScreen AMA1-biotinylated RON2 peptide binding | Potency, µM (top dose mostly 58.2 µM), without a hit: at the highest dose activity change, negative = inhibition, hits mostly inhibitors | actives 0.2% (n = 360,000);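 further: 0% = vehicle wells and -100% = peptide control; nearly all actives have a fitted effect of over 45% in size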
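AMA1 (3D7) with his tag at 25 nM final met compounds first, then biotinylated RON2 peptide at 25 nM; detection used donor plus acceptor beads, 10 µg/mL apiece, read by AlphaScreen after 30 min at room temperature.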
Pf growth 96h: inhibits malaria parasite growth, 96 h; P. falciparum luciferase reporter growth, 96 h; Potency, µM (titrated, usually from 28.7 µM), inactives show at the highest dose activity change, negative = inhibition, actives largely listed as inhibitors; actives 6.9% (n = 320,000); AID 504834; further: on the % scale 0 is the no-effect control and ±100 the full control effect
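P. falciparum expressing integrated firefly luciferase grown in erythrocytes (2% hematocrit, 0.05% parasitemia final) with compounds for 96 hours at 37 C, 5% CO2. Growth inhibition read as loss of luminescence after adding luciferase detection reagent.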
NS1 function inh: inhibitors of influenza NS1 protein function; Potency, µM (top dose mostly 46.1 µM), for the others: top-dose activity, positive = more growth; actives 0.4% (n = 270,000); AID 2326; calls by dose curve; further: actives are rising curves; nearly all actives have a fitted effect of over 50% in size
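A cell-based growth assay was used: compounds that relieve NS1-induced slow growth of budding yeast raise OD600. Assay medium was yeast nitrogen base with ammonium sulphate and -URA supplement, pH 6.0, with 2% galactose.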
Pf growth 48h: P. falciparum growth inhibition at 48 hours (one generation). P. falciparum luciferase growth in erythrocytes, 48 h. Potency, µM (doses to about 28.7 µM), for the others: at the highest dose activity change, negative = inhibition, most hits filed as inhibitors. actives 5.9% (n = 310,000); further: on the % scale 0 is the no-effect control and ±100 the full control effect
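A one-generation exposure of luciferase-tagged malaria parasites in RPMI 1640/Albumax erythrocyte culture, 37 C and 5% CO2. Inhibition is inferred from decreased luminescence after adding detection reagent.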
HCV inhibitor: inhibitors of hepatitis C virus infection. Huh7.5.1 HCVcc-Cre infection, luciferase reporter, 44 h. Potency, µM (titrated, usually from 41.8 µM), without a hit: at the highest dose activity change, negative = inhibition, actives largely listed as inhibitors. actives 3.4% (n = 340,000); further: on the % scale 0 is the no-effect control and ±100 the full control effect
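Whole-lifecycle infectious HCVcc-Cre system; cells 1,000/well, compound then virus (~0.5 moi) added 4 h after plating, 44 h culture. Luciferase read 15 sec following 15 min substrate incubation, room temp.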
HCV confirm: HCV inhibition, cherry-pick confirmation; HCVcc-Cre infectious virus cell assay, luciferase, inhibition; Potency, µM (top dose mostly 41.8 µM), inactives show at the top dose activity, negative = inhibition, hits mostly inhibitors; shares compounds with HCV inhibitor; actives 78% (n = 640); AID 720575; further: nearly all actives have a fitted effect of over 80% in size
HCV cytotox: host cell cytotoxicity counter-screen for HCV inhibitors | actives 22% (n = 640) | Potency, µM (top dose mostly 41.8 µM), for inactives: top-dose activity change, negative = cytotoxicity, most hits filed as inhibitors | shares compounds with HCV inhibitor | HCV host cell line cytotoxicity counterscreen;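 further: 44 h compound exposure; on the % scale 0 is the no-effect control and ±100 the full control effect; nearly all actives have a fitted effect of over 55% in size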
An asterisk follows results filed as active; ? = inconclusive; . = not tested or not shown; [ ] = remark or other dose. Unless noted, the call rests on the fitted dose curve; in most records, active means well fitted curve in the direction sought with a large enough effect; inconclusive means small, poorly fitted or top-dose-only effect, or another doubt; inactive means no such curve, though single readings can be large; an effect the other way counts as inactive or inconclusive. Potency means the concentration at half of the fitted maximal effect.

SMILES	SARS PLpro yeast	AMA1-RON2 inh	Pf growth 96h	NS1 function inh	Pf growth 48h	HCV inhibitor	HCV confirm	HCV cytotox
CC(CCc1ccccc1)NC(=O)c1ccccc1F (stereo unspecified)	2.9%	28.4%	-7.7%	-13.7%	-17.7%	10.4%	.	.
Cc1ccc(C)c(CNc2ccc(S(=O)(=O)N3CCCCC3)cc2)c1	1.2%	0.0%	?	.	11.7µM*	4.47µM*	25µM*	31.5µM*
O=C(Nc1cccnc1)Nc1cccc([N+](=O)[O-])c1	-4.6%	2.8%	0.0%	-7.1%	0.0%	-5.8%	.	.
Cc1c(C)c2ccc(OCC(=O)N3CCN(C(=O)C4COc5ccccc5O4)CC3)cc2oc1=O (stereo unspecified)	3.0%	8.3%	?	-0.3%	-22.7%	?	.	.
Cn1c(-c2ccsc2)c(-c2cccs2)c2cc(-c3ccc4cc[nH]c4c3)ccc21	-0.4%	0.0%	?	.	2.08µM*	1.12µM*	11.2µM*	-34.8%
COc1ccc(S(=O)(=O)NC(=O)C2(C)CCN2C(=O)Cc2cc(C)cc(C)c2)cc1OC (stereo unspecified)	.	-1.2%	.	.	.	.	.	.
COCCN(C(=O)c1ccc(C)o1)c1c(N)n(CC(C)C)c(=O)[nH]c1=O	-3.9%	-18.7%[11.6 µM]	-22.2%	.	-23.8%	24.6%	.	.
COc1cc2ccccc2cc1C(=O)Nc1ccccc1N1CCCC1	-4.7%	?	?	.	?	?	14.1µM*	-84.5%
O=C(COC(=O)c1cc(S(=O)(=O)N2CCCCC2)ccc1Cl)NC1CCCCC1	.	1.9%	.	.	.	.	.	.
O=C(c1ccc(Cl)c([N+](=O)[O-])c1)N1CCN(Cc2ccc3c(c2)OCO3)CC1	0.3%	-3.8%	-26.4%	2.7%	7.4%	?	.	.
N#Cc1c2ccc(O)cc2n2ccccc12	-4.2%	37.4%	-13.8%	.	-17.2%	7.08µM*	22.3µM*	14.9%
COc1ccc(Nc2nc(N)nc(CCl)n2)cc1	0.4%	44.0%	-87.3%	1.7%	-31.3%	3.98µM*	6.28µM*	2.5µM*
O=CNC(n1cnc2c(N3CCOCC3)ncnc21)C(Cl)(Cl)Cl (stereo unspecified)	1.5%	4.9%	20.1%	-0.5%	-1.2%	11.9%	.	.
CC(=O)N[C@@H]1CONC1=O	.	.	.	-1.4%	.	.	.	.
N#Cc1c[nH]n2c(=O)cc(Cc3ccccc3)nc12	3.7%	-0.2%	.	1.7%	-9.1%	-4.2%	.	.
COCCNC(=O)CN1CCC(NC(=O)Nc2ccccc2)CC1	-2.2%	1.2%	.	3.9%	6.1%	7.3%	.	.
COc1ccc(/C=N\NC(=O)c2ccccc2[N+](=O)[O-])cc1COc1c(F)c(F)c(F)c(F)c1F	-7.7%	-7.1%	-10.4%	6.7%	35.6%	2.51µM*	12.5µM*	-20.4%
CCn1c(SC)nnc1-c1sc2cc(Cl)ccc2c1Cl	-17.2%	-2.4%	.	-49.1%	?	5.62µM*	-32.2%	-15.1%
CC(C)Sc1nc2c(c(=O)[nH]c(=O)n2C)n1Cc1ccccc1	20.2%	-14.6%	0.0%	15.4%	-5.2%	?	-26.3%	14.0%
CC1(C(=O)Nc2ccc(Cl)c(Cl)c2)CCN1C(=O)C1CCCCC1 (stereo unspecified)	.	30.5%	.	.	.	.	.	.
COc1ccccc1Nc1nc2nonc2nc1N1CCCCC1C (stereo unspecified)	-4.5%	-8.4%	?	-4.7%	3.2%	?	?	36.6%
COc1ccc(C(=O)c2ccc(N(C)C)cc2)c2ccccc12	-1.5%	-24.4%	9.2%	9.3%	-19.9%	?	-22.4%	-18.8%
COCCn1c(=O)[nH]c2cc(C(=O)N3CCN(c4ccc(Cl)cc4)CC3)ccc2c1=O	1.5%	9.5%	26.1%	20.2%	-26.9%	8.91µM*	7.05µM*	?
Cc1c(/C=N/NC(=O)CNc2ccccc2)c2ccccn2c1C(=O)c1ccncc1	7.5%	-0.9%	?	18.2%	?	-20.4%	.	.
CC(=NNC(=S)N1CCN(C2CCCCCC2)CC1)c1ccccn1	.	14.1µM*	.	.	.	0.891µM*	0.112µM*	?
SMILES	SARS PLpro yeast	AMA1-RON2 inh	Pf growth 96h	NS1 function inh	Pf growth 48h	HCV inhibitor	HCV confirm	HCV cytotox
O=C1c2ccccc2C(=O)c2c(NC3CCCCC3)ccc(Nc3ccc(S(=O)(=O)O)cc3)c21	.	.	.	-8.3%	.	.	.	.
COc1cc(-c2noc(C)c2C(=O)NCCCN2CCOCC2)cc(OC)c1OC	-29.5%	8.9%	.	.	.	-1.8%	.	.
O=C1c2ccccc2C(O)N1c1ccc(Cl)cc1 (stereo unspecified)	2.2%	-2.2%	?	-11.5%	.	-3.0%	.	.
Cc1ccccc1NC(=O)CSc1nc2ccccc2c(=O)n1C	-13.1%	-0.8%	53.5%	-28.6%	-5.4%	3.16µM*	8.87µM*	14.1µM*
COc1ccc(CNC(=O)COC(=O)c2ccc(Br)o2)cc1	7.3%[6.58 µM]	3.1%	-23.2%	.	-6.0%	-12.3%	.	.
CN(C)c1ccc(/C=C2\Oc3ccc(C#Cc4cccc(N)c4)cc3C2=O)cc1	-6.8%	24.0%	.	.	.	?	8.87µM*	38.6%
COc1ccc2c(c1)CCc1c-2nc2ccccc2c1N1CCOCC1	-1.1%	9.5%	?	-10.6%	?	4.47µM*	-21.4%	-50.5%
COc1ccc(CCNC(=O)c2cc3c(=O)n4ccccc4nc3n(C3CCCCC3)c2=N)cc1	0.6%	4.0%	4.15µM*	20.7%	?	7.94µM*	14.1µM*	-10.5%
COc1ccc(OC)c(NC(=O)CCc2c[nH]c3ccccc23)c1	-8.2%	-16.4%	12.6%	.	4.2%	?	.	.
CC(=O)N1CCN(Cc2nc3cc(NC(=O)c4ccc(Cl)cc4)ccc3n2C)CC1	-4.3%	7.2%	-23.5%	0.2%	.	3.55µM*	14.1µM*	22.3µM*
CN1CCN(/N=C/c2ccc(-c3ccc([N+](=O)[O-])cc3Cl)o2)CC1	-1.9%	?	2.6%	-45.4%	?	8.91µM*	?	13.4%
CC(C)CN(C(=O)CCCOc1ccc(Cl)cc1Cl)c1c(N)n(Cc2ccccc2)c(=O)[nH]c1=O	-2.0%	5.6%	?	.	11.7µM*	?	11.2µM*	81.5%
COc1cc(/C=C/C(=O)Nc2cccc(S(=O)(=O)N3CCOCC3)c2)ccc1OCC#N	3.5%	-5.5%	?	.	?	?	2.8µM*	20.1%
C/C(=N\NC(=O)c1ccc(NS(=O)(=O)c2cccs2)cc1)c1ccc(O)cc1O	17.8%	37.8%	-57.2%	4.8%	?	-18.9%	.	.
